TDP1 cell CPT: growth inhibition of DT40 Tdp1-/-;hTDP1 cells with camptothecin (screen for TDP1 inhibitors). chicken DT40 Tdp1-/-;hTDP1 cells + 20 nM CPT, ATP luminescence, 48 h. Potency, µM (series often up to 46.2 µM), for inactives: top-dose activity change, negative = growth inhibition, actives largely listed as inhibitors. 12% of 420,000 active; note: potency is the fitted concentration of half-maximal effect; nearly all actives have a fitted effect of over 55% in size
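Cell growth measured by CellTiter-Glo luminescence after a minimum 48 h, 37 C compound exposure with 20 nM CPT in Tdp1-knockout DT40 cells stably expressing hTDP1, seeded 400/well; qHTS titration format.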
RORgamma inh: blocks mouse ROR gamma transcriptional activity; P51450; Drosophila S2 Gal4-RORgamma UAS-luciferase reporter, 20 h; Potency, µM (titrated, usually from 53.6 µM), inactives show at the highest dose activity change, negative = inhibition, most hits filed as inhibitors; 5.4% of 310,000 active; AID 2551; note: potency is the fitted concentration of half-maximal effect; nearly all actives have a fitted effect of over 60% in size
Target sequence (P51450 whole entry, looked up, the tested form may be a part): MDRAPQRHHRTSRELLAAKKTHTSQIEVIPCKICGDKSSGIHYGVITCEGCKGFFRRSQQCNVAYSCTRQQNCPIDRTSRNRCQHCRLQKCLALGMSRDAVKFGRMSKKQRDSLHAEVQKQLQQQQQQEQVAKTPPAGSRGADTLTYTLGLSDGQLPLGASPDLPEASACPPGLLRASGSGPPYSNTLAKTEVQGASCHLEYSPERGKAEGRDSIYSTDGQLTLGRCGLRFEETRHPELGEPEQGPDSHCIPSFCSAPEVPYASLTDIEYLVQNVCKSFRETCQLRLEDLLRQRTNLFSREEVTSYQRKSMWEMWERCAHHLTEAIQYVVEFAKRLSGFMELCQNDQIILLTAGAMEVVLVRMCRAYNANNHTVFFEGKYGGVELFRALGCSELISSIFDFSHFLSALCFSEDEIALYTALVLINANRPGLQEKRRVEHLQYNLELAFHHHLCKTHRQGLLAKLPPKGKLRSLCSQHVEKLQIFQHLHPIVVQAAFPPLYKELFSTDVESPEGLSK
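Drosophila S2 cells stably expressing Gal4-DBD/mouse RORγ fusion under metallothionein promoter plus UAS-luciferase; compound 1 h, then 700 uM CuSO4 induction for 20 h at ambient temperature; inhibition read as reduced luminescence.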
IL-1B inflam inh: blocks inflammasome-driven IL-1 beta release; activity change, % at 57.5 µM; AID 743279; 4.7% of 360,000 active; THP-1 LPS/ATP IL-1B secretion, AlphaLISA, 16 h; stronger effect = lower value; in the data active = activity change below about -50%; inconclusive = mostly about -30% to -49%
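THP-1 cells pretreated 1 hr with compounds (up to 57.5 uM final), then stimulated with LPS (250 ng/mL final) plus ATP (1.25 mM final); secreted IL-1B measured by AlphaLISA after 16 hr, decreased signal indicating inhibition.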
VP16 counter: inhibits Gal4-VP16 luciferase reporter, ROR gamma counter-screen; Potency, µM (doses to about 53.6 µM), for inactives: top-dose activity, negative = inhibition, hits mostly inhibitors; 3.5% of 310,000 active; Drosophila S2 Gal4-VP16 UAS-luciferase, luminescence, 20 h;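 note: Gal4-VP16 expression switched on by copper sulfate through the metallothionein promoter; potency is the fitted concentration of half-maximal effect; nearly all actives have a fitted effect of over 50% in size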
ELG1 DNA repair: inhibitors of ELG1-dependent DNA repair in HEK293T cells. HEK293T ELG1-luciferase reporter, luminescence, 16 h; DNA damage induced by 5-fluorouridine. 2.3% of 330,000 active. Potency, µM (series often up to 46.1 µM), without a hit: at the highest dose activity change, negative = inhibition, usual class: inhibitors; note: potency is the fitted concentration of half-maximal effect; nearly all actives have a fitted effect of over 55% in size
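HEK293T cells expressing luciferase-tagged ELG1 (2,000/well) received 5-Fluorouridine plus compound or DMSO for 16 hr at 37 °C. Luciferase was read by ONE-Glo luminescence after 30 min at room temperature.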
TDP1 cell noCPT: qHTS for Inhibitors of human tyrosyl-DNA phosphodiesterase 1 (TDP1): qHTS in cells in absence of CPT; Potency, µM (highest dose often 46.2 µM), for inactives: top-dose activity change, negative = growth inhibition, hits mostly inhibitors; DT40 Tdp1-/- hTDP1 cells, no CPT, ATP luminescence, 48 h; 15% of 420,000 active; AID 686978, 2013; note: potency is the fitted concentration of half-maximal effect; nearly all actives have a fitted effect of over 55% in size
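Growth kinetics read by CellTiter-Glo luminescence after ≥48 hr at 37 °C. Cells: DT40 Tdp1-/- stably carrying human TDP1, 400 per well, compound exposure in the absence of CPT (DMSO vehicle).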
* marks the source's active call; other numbers are inactive results; ? = inconclusive; · = no result shown; ! = a repeat was not active; [ ] = dose if it differs, or a comment. Most compounds without a hit are left out; they make up all but 21% or so of the library. Unless noted, calls come from the whole dose curve; as a rule, active = well fitted curve in the direction sought with a large enough effect; inconclusive = small, poorly fitted or top-dose-only effect, or another doubt; inactive = no such curve, though single readings can be large; an effect the other way counts as inactive or inconclusive. % is set by controls: 0 for no effect and ±100 for the full control effect.

SMILES	TDP1 cell CPT	RORgamma inh	IL-1B inflam inh	VP16 counter	ELG1 DNA repair	TDP1 cell noCPT
COc1ccccc1CN(C)C(=O)c1cccc(S(=O)(=O)N2CCc3ccccc3C2)c1	?	·	?	·	?	16µM*
Cc1onc(-c2ccccc2Cl)c1C(=O)Nc1ccc(-c2cn3cccnc3n2)cc1	?	2%	4	-16%	13µM*	?
CCN(CC)CCN(C(=O)CCOc1ccccc1)c1nc2ccc(F)cc2s1	?	-8%	-10	4%	?	?
CCCC(=O)Nc1ccc2c(c1)nc(CN1CCN(C(C)=O)CC1)n2C	-6%	11%	0	-11%	14%	-14%
COCc1ccc(CN2CCC(C(=O)Nc3cccc(-c4cscn4)c3)CC2)o1	?	-35%	-73*	?	-21%	-25%
CCc1ccccc1NC(=O)Cn1c(=O)n(Cc2ccc3c(c2)OCO3)c(=O)c2ccc(C(=O)NC3CCCCC3)cc21	1.8µM*	·	·	·	·	?
CCCOc1ccc(Br)cc1-c1cc(-c2ccc(Cl)cc2)[nH]c1-c1ccncc1	·	-8%	·	-12%	·	·
CC[Si](CC)(CC)O[C@H]([C@@H](C)COCOC)[C@@H](C)COCc1ccc(OC)cc1	·	17%	·	-4%	·	·
COc1ccc(S(=O)(=O)N2CCOC2CNC(=O)C(=O)NCCCN2CCCC2=O)cc1OC (stereo not drawn)	-1%	·	-14	·	·	-8%
CCCN(CCC)C(=O)c1cc(-c2ccc3c(c2)OCO3)nc2ccccc12	15µM*	33%	-14	-11%	18µM*	15µM*
COC(=O)c1ccccc1S(=O)(=O)Oc1ccc(-c2ccc(C(=O)O)cc2)cc1	3%	13%	-99*	20%	8%	-2%
CCOc1cc(/C=N\NC(=O)c2ccc(NC(=O)C(C)(C)C)cc2)ccc1OC(=O)c1ccc(C)cc1	?	-1%	-5	14%	0%	29µM*
CCN1C(=O)N/C(=C/c2ccc(C)o2)C1=O	23µM*	?	0	?	18%	21µM*
CCCCN1CC(c2nc3ccccc3n2CCCCOc2cc(C)cc(C)c2)CC1=O (stereo not drawn)	12µM*	·	·	·	·	7.3µM*
CCCN(C(=O)c1cc(S(=O)(=O)N(C)c2ccccc2OC)ccc1C)C1CCS(=O)(=O)C1 (stereo not drawn)	?	·	-11	·	·	-27%
CCOc1cc(C2NC(=O)N(C)C(C)=C2[N+](=O)[O-])ccc1OC(C)=O (stereo not drawn)	-7%	-27%	7	1%	6%	2%
CC(C)(C)OC(=O)N1CCC(c2c(C(=O)N3CCN(c4ccccc4)CC3)cnn2-c2ccccc2)CC1	?	·	·	·	·	16µM*
CSc1ccccc1OCc1cc(C(=O)N2CCN(c3ccccc3)CC2C)no1 (stereo not drawn)	?	36%	11	-5%	?	?
COc1ccc2c(c1)C(=O)[C@H](OC(=O)NCCc1ccc(OC)c(OC)c1)[C@@H](c1ccc(OC)c(Br)c1)O2	·	22%	·	-2%	·	·
CCSC(=O)N=Nc1ccc(O)cc1	15µM*	·	0	·	·	12µM*
CCOC(=O)c1ccccc1NC(=O)Cn1c(=O)n(Cc2nc(-c3ccccc3)no2)c(=O)c2ccccc21	-26%	·	·	·	·	-29%
O=C(O)c1cc(S(=O)(=O)N2CCCCC2)ccc1N1CCCCC1	-6%	·	11	·	24%	30%
Cc1nc(N2CCNCC2)c2c3c(sc2n1)CCCC3	?	-28%	-7	-5%	-11%	?
CCOc1ccc(/C=N/O)cc1	4%	38%	9	8%	19%	1%
CN(CC(=O)N1CCN(c2cccc(Cl)c2)CC1)S(=O)(=O)c1cccs1	?	16%	?	0%	-16%	16µM*
SMILES	TDP1 cell CPT	RORgamma inh	IL-1B inflam inh	VP16 counter	ELG1 DNA repair	TDP1 cell noCPT
CC(=O)Nc1cccc(NC(=O)C2CC(=O)N(CCc3ccc(F)cc3)C2)c1 (stereo not drawn)	-7%	-11%	-4	5%	-3%	?
CC(=O)Nc1cccc(-c2ccnc3c2CC(C(=O)NCC2CCOCC2)O3)c1 (stereo not drawn)	2.6µM*	·	0	·	·	2.3µM*
CC(=O)Nc1nc(NC(=O)/C=C/c2ccccc2)n(-c2ccccc2)n1	12µM*	0.28µM*	37	0.89µM*	-7%	8.2µM*
CC(C)C[C@H]1CN([C@@H](Cc2ccc(O)cc2)CN2CCCC2CN2C(=S)NC[C@@H]2Cc2ccccc2)C(=S)N1CC1CCCCC1 (stereo partly drawn)	16µM*	·	-29	·	·	15µM*
Cc1cccc(N2CCN(C(=O)Cc3c(C(=O)O)c(C)cn3C)CC2C)c1 (stereo not drawn)	-1%	·	·	·	·	7%
C/C(=N\NC(=O)COc1ccccc1-c1ccccc1)c1ccccn1	2.6µM*	1.1µM*	-7	?	?	2.6µM*
COc1cccc(NC(=S)NNC(=O)Cn2nc(C(F)F)cc2C(F)F)c1	-23%	1.1µM*	-3	?	1%	-1%
COc1c(F)c(F)c(C(=O)Nc2ccc(-c3nc4ccccc4[nH]3)cc2)c(F)c1F	6.5µM*	-32%	9	?	?	4.6µM*
Cc1ccc(C(=O)CCS(=O)(=O)c2ccc(F)cc2)cc1	4.6µM*	3.2µM*	-28	3.5µM*	12%	2.9µM*
COc1ccc(S(=O)(=O)N2CCCCC2)cc1	-18%	13%	6	2%	4%	-4%
Cc1cc(SCC(=O)NC2CCCC2)nc2ccccc12	0%	-18%	0	-3%	10%	-1%
O=C(CCl)N1c2ccccc2Sc2c1ccc1ccccc21	3.7µM*	·	-102*	·	·	5.8µM*
Cc1ccccc1CC1(C)C(=O)Nc2ccc(S(=O)(=O)NC3CCCCC3)cc21 (stereo not drawn)	?	·	63	·	·	21µM*
O=[N+]([O-])c1ccc(S(=O)(=O)NCCS(=O)(=O)N2CCN(c3ccccc3)CC2)cc1	?	-1%	37	-1%	?	16µM*
O=[N+]([O-])c1cccc(-c2c(-c3ccccc3)ncc3cc(F)ccc23)c1	8.2µM*	·	20	·	-19%	21µM*
